# According to PubChem BioAssay (EPA / NIEHS):
# The source made the active and inactive calls. The calls were made as follows: active = hit-call score of the fitted dose curve at least 0.9, where 1 is the maximum; inactive = score below 0.9.
# Read-out: Tumor necrosis factor receptor superfamily member 6 (Homo sapiens) (UniProt P25445)
# Experiment: LTEA_HepaRG_FAS: Life Technologies and Expression Analysis (LTEA) Assay for Fas cell surface death receptor (FAS) using HepaRG (AID 2283447)
# Conditions: mRNA level, 48 h; actives raise or lower the signal
# Description: LTEA_HepaRG is a cell based, multiplexed-readout assay that uses HepaRG, a human liver cell line, with measurements taken at 48 hours after chemical dosing on a 96-well plate.LTEA_HepaRG_FAS is one of 102 assay component(s) measured in the LTEA HepaRG cell culture assay. It is a marker of Cell proliferation, survival, death.Data from the assay component LTEA_HepaRG_FAS was analyzed into 1 endpoint. This assay endpoint, LTEA_HepaRG_FAS, was analyzed with bidirectional fitting relative to DMSO as the negative control and baseline of activity. Using a type of inducible reporter, measures of mRNA induction for gain or loss-of-signal activity can be used to understand regulation of transcription factor activity. To generalize the intended target to other relatable targets, this assay endpoint is annotated to the cytokine receptor intended target family, where the subfamily is TNF receptor.
# A total of 1060 chemcials from the ToxCast library were tested in eight-point concentration-response experiments. Cell culture and cytotoxicity assays were conducted at Thermo Fisher Scientific's Custom Services facility (Madison, WI). A single lot of human HepaRG cells (Thermo Fisher Scientific, Frederick, MD) was used for the cell culture experiments. 96-well format collagen type I coated plates of human HepaRG cells were prepared using established methods. Briefly, cryopreserved HepaRG cells were thawed, plated at a density of approximately 100,000 cells/well in HepaRG Thaw, Plate, and General Purpose media (HPRG770, Thermo Fisher Scientific), and incubated for 48 hours. 0.5% DMSO was selected as vehicle control to balance the requisite need of DMSO in HepaRG cultures to maintain differentiation (for example, baseline metabolism, proportions of hepatocytes vs. cholangiocytes), while enabling further hepatic receptor pathway activation (for example, PXR and CAR) in response to chemical exposure. 48 hours after plating, the culture medium was replaced with HepaRG Serum-Free Incudtion Media. Cells were exposed to each test chemical in duplicate and maintained in CO2 incubators for another 48 hours. Chemical plates were thawed to room temperature and 200x concentrations of treatment groups were prepared. 8-point conentration-reponse curves were made with the highest exposure at 100 uM, followed by half-log dilutions, all in 0.5% DMSO. Each test plate contained variouse controls, induction positive controls (1mM phenobarbital), cytotoxicity positive controls ([…] aflatoxin B1), vehicle controls (0.5% DMSO), and total lysis controls (0.5% DMSO). Cell morphology images were taken using an Essen IncuCyte FLR automated microscope, with six 96-well plates imaged in about 24 minutes. Images were captured and exported and JPEG files. Spent culture media was transfered to black-well plates for the LDH assay, and remaining media was sorted at -80 C for later use. Cells were treated with RLT buffer and frozen until shipped for gene expression analysis. Total RNA was isolated from the cell suspension in 75 uL of Buffer RLT (Qiagen, Germantown, MD 20874) by Quintiles/Expression Analysis (Durham, NC) using a custom isolation procedure. Total RNA from each plate well was transferred to a preamplification plate. Fluidigm's 96.96 Dynamic ArrayTM (Fluidigm, Amsterdam, the Netherlands) technology was used for gene expression analyses by quantitative reverse transcription polymerase chain reaction (qRT-PCR, performed by Quintiles/Expression Analysis, Durham, NC)89. Standard TaqManTM Assays (Applied Biosystems/ThermoFisher Scientific, Foster City, CA) were used to assess the expression of 93 genes selected based on their selectivity and sensitivity to important hepatic receptors known to be modulated by environmental chemicals; importance in human hepatocyte functionality; and hepatotoxicity. […]
Compound,outcome,AC50
COP(=O)(OC)SCn1c(=O)oc2cc(Cl)cnc21,inactive,–
C[N+]1(C)CCCCC1,inactive,–
CSc1nnc(C(C)(C)C)c(=O)n1N,inactive,–
Cc1ccn2nc(S(=O)(=O)Nc3c(F)cccc3F)nc2n1,inactive,–
O=c1ccc(=O)[nH][nH]1,inactive,–
Nc1c(Cl)cc([N+](=O)[O-])cc1Cl,inactive,–
C#CCC1=C(C)C(OC(=O)C2C(C=C(C)C)C2(C)C)CC1=O (stereo not given),inactive,–
COc1ccc(C(=CC(=O)N2CCOCC2)c2ccc(Cl)cc2)cc1OC,inactive,–
CN(C)NC(=O)CCC(=O)O,inactive,–
CCOC(=O)CC(SP(=O)(OC)OC)C(=O)OCC (stereo not given),inactive,–
CN(C)[C@@H]1C(=O)C(C(N)=O)=C(O)[C@@]2(O)C(=O)C3=C(O)c4c(O)cccc4[C@@](C)(O)[C@H]3[C@H](O)[C@@H]12,inactive,–
Nc1nc(N)nc(NC2CC2)n1,inactive,–
CCc1cccc(CC)c1N(COC)C(=O)CCl,inactive,–
O=C(O)c1cc(Oc2ccc(C(F)(F)F)cc2Cl)ccc1[N+](=O)[O-],inactive,–
CCOP(=S)(OCC)Oc1cc(C)nc(C(C)C)n1,inactive,–
CCc1cccc(C)c1N(C(=O)CCl)C(C)COC (stereo not given),inactive,–
CC[C@H](C)[C@H]1O[C@]2(C=C[C@@H]1C)C[C@@H]1C[C@@H](C/C=C(\C)[C@@H](O[C@H]3C[C@H](OC)[C@@H](O[C@H]4C[C@H](OC)[C@@H](NC)[C@H](C)O4)[C@H](C)O3)[C@@H](C)/C=C/C=C3\CO[C@@H]4[C@H](O)C(C)=C[C@@H](C(=O)O1)[C@]34O)O2,inactive,–
COP(=O)(OC)C(O)C(Cl)(Cl)Cl (stereo not given),inactive,–
C=C(C)[C@H]1Cc2c(ccc3c2O[C@@H]2COc4cc(OC)c(OC)cc4[C@@H]2C3=O)O1,–,13.1 µM (active)
CCOP(=S)(OCC)Oc1ccc2c(C)c(Cl)c(=O)oc2c1,inactive,–

Compound,outcome,AC50
CCCSP(=O)(OCC)SCCC,inactive,–
CC(C1CC1)C(O)(Cn1cncn1)c1ccc(Cl)cc1 (stereo not given),inactive,–
CCOP(=S)(Oc1cnc(C(C)(C)C)nc1)OC(C)C (stereo not given),inactive,–
Cc1cc(C2CC2)nc(Nc2ccccc2)n1,inactive,–
CCC(=O)Nc1ccc(Cl)c(Cl)c1,inactive,–
CCOP(=O)(SC(C)CC)N1CCSC1=O (stereo not given),inactive,–
CC(C)[C@H](C(=O)O[C@H](C#N)c1cccc(Oc2ccccc2)c1)c1ccc(Cl)cc1,inactive,–
CCCCOC(=O)[C@@H](C)Oc1ccc(Oc2ccc(C#N)cc2F)cc1,inactive,–
C[Si](Cn1cncn1)(c1ccc(F)cc1)c1ccc(F)cc1,inactive,–
CC(C)N(C(=O)SCC(Cl)=C(Cl)Cl)C(C)C,inactive,–
COP(=O)(OC)OC(Br)C(Cl)(Cl)Br (stereo not given),inactive,–
CC(C)=CC1C(C(=O)OCN2C(=O)C3=C(CCCC3)C2=O)C1(C)C (stereo not given),inactive,–
CCOC(=O)COc1cc(-c2nn(C)c(OC(F)F)c2Cl)c(F)cc1Cl,inactive,–
CCCCSP(=O)(SCCCC)SCCCC,inactive,–
CCOP(=S)(OCC)Oc1ccc([N+](=O)[O-])cc1,inactive,–
S=C1NCCN1,inactive,–
CCC(CC)Nc1c([N+](=O)[O-])cc(C)c(C)c1[N+](=O)[O-],inactive,–
CC(=NC#N)N(C)Cc1ccc(Cl)nc1,inactive,–
COc1cc(OC)nc(Sc2cccc(Cl)c2C(=O)O)n1,inactive,–
C#CC(C)(C)NC(=O)c1cc(Cl)cc(Cl)c1,inactive,–
